Compound activity as filed in PubChem.
Sampled rows, rich in hits. Any-hit rate of the full collection: about 4%.
TWEAK-Fn14 inh = inhibitors of TWEAK-Fn14 interaction signaling; AID 1159606; inhibition, % at 10 µM; TWEAK-stimulated Fn14 reporter cells, luciferase luminescence, 8 h; 360,000 compounds, 2% hits; in the data active = inhibition above about 50%
TROY NFkB inh = blocks TROY-dependent signaling in reporter cells; Q293 LMP1-TROYcd NF-kB luciferase reporter, 4 h; inhibition, % at 10 µM; 360,000 compounds, 0.98% hits; AID 1347056;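 active = compounds whose plate-normalised and pattern-corrected inhibition of the luciferase reporter signal at the single screening dose is 50% or more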
Peg3 promoter = Peg3 promoter activity inhibition. HeLa PEG-Prom luciferase reporter, luminescence, overnight. inhibition, % at 20 µM. 360,000 compounds, 1.7% hits;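 active = inhibition of at least 50% at 20 µM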
CF NFkB block = blocks PAF-induced NF-kB reporter in cystic fibrosis cells | inhibition, % at 5 µM | KKLEB NF-kB-GFP reporter, GFP fluorescence overnight | 360,000 compounds, 0.86% hits | AID 588850;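 active = at least 50% inhibition at 5 µM, scaled per plate between neutral and stimulator controls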;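 note: PAF is a Pseudomonas aeruginosa culture filtrate used as stimulus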
KKLEB cytotox = reduces viability of KKLEB cystic fibrosis airway cells; activity change (cytotoxicity), % at 5 µM; AID 602141; 360,000 compounds, 0.36% hits; KKLEB CF airway cells viability, ATPlite luminescence, overnight; active compounds read low; cells stimulated with P. aeruginosa culture filtrate;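 active = corrected activity change at or below -50% at 5 µM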
HIF-2a inh = inhibitors of HIF-2a; 786-0 RCC cells HIF-2a reporter, luciferase luminescence, overnight; AID 624352; inhibition, % at 18.8 µM; 360,000 compounds, 0.72% hits;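 active = inhibition of the luminescence signal of 40% or more relative to plate controls, in a single-dose primary screen at 18.75 µM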
Numbers stand for hits; i = inactive; nt = not tested or not shown.

SMILES | TWEAK-Fn14 inh | TROY NFkB inh | Peg3 promoter | CF NFkB block | KKLEB cytotox | HIF-2a inh
CC(=O)c1cccc(-c2ccnc3c2CC(C(=O)NCC2CCOCC2)O3)c1 (stereo not given) | i | i | i | i | i | i
COc1ccc(CNC(=O)COC(=O)CCCOc2ccc(Cl)cc2Cl)cc1OC | i | i | i | i | i | i
CCc1[nH]nc2c1C(c1ccsc1)C(C#N)=C(N)O2 (stereo not given) | i | i | i | i | i | i
COc1ccc(NC(=O)c2ccc(Cl)c(S(=O)(=O)N3CCc4ccccc4C3)c2)cn1 | 86 | 53 | i | i | i | i
c1ccc(CSc2ncnc3sccc23)cc1 | i | i | i | i | i | i
O=C(Nc1nccs1)c1sc2ccccc2c1Cl | 67.0 | i | i | i | i | i
COc1ccc(-c2csc(NC(=O)C3CC(=O)N(c4ccc5c(c4)OCCO5)C3)n2)cc1 (stereo not given) | 85 | 55 | i | i | i | i
O=C(O)CSc1cc(NS(=O)(=O)c2ccc(Br)cc2)c2ccccc2c1O | 98 | i | i | 91 | i | i
CCc1cccc2c(C(=O)CN3C(=O)NC(C)(c4cccc5ccccc45)C3=O)c[nH]c12 (stereo not given) | i | i | 60 | i | i | i
O=C(CN1c2cccc3cccc(c23)S1(=O)=O)N1CCN(c2ccccc2)CC1 | i | i | i | i | i | i
COc1ccc(NC(=O)c2nc3ccccc3s2)cc1 | 61 | i | i | i | i | i
CN(C)CCCN(C(=O)c1ccco1)c1nc2ccc(Br)cc2s1 | i | i | 51 | i | i | i
CN(C)P(=O)(Nc1cccc2ccccc12)Nc1cccc2ccccc12 | 76.2 | i | i | i | i | i
CCCC(=O)Nc1ccc(C(=O)O)cc1NC(=O)CCC | 103 | i | i | i | i | i
COc1ccccc1/C=C/C(=O)c1cc(Br)ccc1OC(=O)c1ccco1 | i | i | i | i | i | 87
CN(C)CCNCCCNc1c2ccccc2nc2cccc([N+](=O)[O-])c12 | i | i | 98 | i | i | i
O=[N+]([O-])c1ccc(N/N=C/c2sc(N3CCOCC3)nc2-c2ccccc2)c(S(=O)(=O)Nc2ccc(Cl)cc2)c1 | 61 | 59 | 54 | i | i | i
CC1=C(C(=O)Nc2ccccc2)C(c2ccncc2)C(C#N)=C(SCC(=O)NC2CC2)N1 (stereo not given) | 94 | nt | i | i | i | i
COc1cccc(C2N=C(c3ccccc3C)NO2)c1OC (stereo not given) | i | i | i | i | i | i
COc1c(Br)cc([N+](=O)[O-])c(OC)c1C(=O)NC(=O)Nc1cc(Cl)cc(Cl)c1 | i | 52 | i | i | i | i
CCCCCCCC(=O)OCC(=O)[C@@]1(O)CC[C@H]2[C@@H]3CCC4=CC(=O)CC[C@]4(C)[C@H]3[C@@H](O)C[C@@]21C | i | i | i | 61.3 | i | i
Cn1cnc([N+](=O)[O-])c1S(=O)(=O)Oc1ccccc1 | i | i | 103 | i | i | i
COc1ccc(S(=O)(=O)N2CCN(c3ccccc3OC)CC2)cc1C(=O)N1CCCCC1 | i | i | i | i | i | i
CC(C)(C)c1ccc(-c2nnc3sc(-c4ccccn4)nn23)cc1 | 74 | 72 | i | i | i | i
CCCCCCc1cc2cc(C(=O)NCc3ccccc3)c(=N)oc2cc1O | i | i | i | i | i | i
SMILES | TWEAK-Fn14 inh | TROY NFkB inh | Peg3 promoter | CF NFkB block | KKLEB cytotox | HIF-2a inh
COC(=O)[C@]12CCCCC=C1N(CCc1ccc(OC)c(OC)c1)C(=O)[C@H](CC(=O)NCCc1ccccc1OC)C2 | nt | nt | nt | nt | nt | i
CNc1ncnc2c1ncn2[C@H]1CN(Cc2ccc3c(c2)OCO3)C[C@@H](CO)O1 | i | i | i | i | i | i
CCCCCCCCN1C(=O)[C@H](CC(=O)NCc2cccs2)C[C@@]2(C(=O)OC)CC(C)(C)CC=C12 | nt | nt | nt | nt | nt | i
CC(C)c1ccc(S(=O)(=O)c2cc3cc(Br)ccc3oc2=O)cc1 | 54 | i | 88 | i | i | i
CC(c1ccccc1)c1nnc(NC(=O)c2ccc3c(c2)OCO3)s1 (stereo not given) | i | i | i | i | i | i
Cc1cccc(C)c1N/C=C/c1onc(C)c1[N+](=O)[O-] | i | i | i | i | i | i
Clc1ccc2ccc3cccnc3c2n1 | i | i | i | i | i | i
O=C(CCN1C(=O)C2CC=CCC2C1=O)Nc1ccc(S(=O)(=O)N2CCCCC2)cc1 (stereo not given) | i | i | i | i | i | i
CCCn1c(N)c(N(CCOC)C(=O)Cc2ccc(S(=O)(=O)N3CCOCC3)s2)c(=O)[nH]c1=O | i | i | i | i | i | i
